In PubChem BioAssay AID493001 (Johns Hopkins Ion Channel Center, 2010) one finds calcium response (agonist-mode artifact) data, which are given here for 4 compounds.

The whole screen tested about 1,900 compounds, of which about 430 (23%) were called active.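 How the source made its calls: active means duplicate-averaged calcium rise in uninduced cells above buffer wells' mean plus 5 SD; inactive means the rest.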 The full list was thinned out, with actives kept by preference.

A short description of this assay: compound-evoked calcium rise in non-induced M3R cells, confirmation, artefact control for RGS4 inhibitor project, cell-based, HEK293 M3R, no carbachol, second counter-screen (AID 493001). To be noted: Fluo-4 calcium, at 10 µM; hits give high values. A general note: A counterscreen serves to expose hits that act by an unwanted route or on another target.
With `O=C1NC(=O)N(Cc2ccco2)C(=O)/C1=C\c1ccc(-c2ccc(F)cc2)o1`, the calcium response (agonist-mode artifact) was 152% (active).

With `O=C(N/N=C/c1c(O)n(Cc2ccccc2)c(=O)[nH]c1=O)c1ccccc1`, the calcium response (agonist-mode artifact) entry is “inactive”. As for `CCN1C(=O)C(=Cc2c(C)n(CC(=O)NCC3CCCO3)c3ccccc23)C(=O)N(CC)C1=S` (centres undefined), the calcium response (agonist-mode artifact) was 13.5% (active). With `Cc1ccc2c(c1)=C/C(=C\c1c(O)[nH]c(=O)[nH]c1=O)C(=O)N=2`, the calcium response (agonist-mode artifact) entry is “inactive”.
